Data: the supplement of paper PMC10849652
Of roughly 8,800 targets only a part is listed; those with a hit were picked by preference. About 0.5% of all pairs of compound and target were hits.

Key:
Test in all cases: log2 fold change, soluble protein after heating vs DMSO (PISA); higher = thermal stabilisation; K562 lysate, 10 uM; active = over 0.2 and 3.5 SD of the protein, either way, in both replicates (recomputed)
alvocidib = compound: CN1CC[C@H](c2c(O)cc(O)c3c(=O)cc(-c4ccccc4Cl)oc23)[C@H](O)C1 [alvocidib]
Method in brief: (§1)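 Dounce homogenisation of K562 pellets in PBS pH 7.4 with 1 mM MgCl2 produced a crude extract, used at 1 mg/mL protein. Exposure to 10 μM compound lasted 30 min, and aliquots were then heated for 3 min across 48°C-58°C, pooled and brought to 0.5% NP-40 at 4°C. The supernatant after 21,000xg for 90 min was quantified by TMTpro 16plex LC-MS/MS with channel sums equalised. Duplicate values are given as log-two fold change in thermal stability relative to solvent controls.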

Tubastatin A = compound: CN1CCc2c(c3ccccc3n2Cc2ccc(C(=O)NO)cc2)C1 [Tubastatin A]
Method in brief: as §1

[1] = compound: CNC(=O)C1=CC=CC=C1NC2=NC(=NC=C2Cl)NC3=C(C=C(C=C3)N4CCOCC4)OC
Method in brief: as §1

defactinib = compound: CNC(=O)c1ccc(Nc2ncc(C(F)(F)F)c(NCc3nccnc3N(C)S(C)(=O)=O)n2)cc1 [defactinib]
Method in brief: as §1

[2] = compound: CNc1nc(-c2ccc3c(N)n[nH]c3c2)cc(N2C[C@@H](C(=O)NC3CCCCC3)CC[C@H]2C)n1
Method in brief: as §1

encorafenib = compound: COC(=O)N[C@@H](C)CNc1nccc(-c2cn(C(C)C)nc2-c2cc(Cl)cc(NS(C)(=O)=O)c2F)n1 [encorafenib]
Method in brief: as §1

[3] = compound: COC(=O)[C@H](CCSC)NC(=O)C1=C(C=C(C=C1)NC[C@H](CS)N)C2=CC=CC=C2
Method in brief: as §1

alisertib = compound: COc1cc(Nc2ncc3c(n2)-c2ccc(Cl)cc2C(c2c(F)cccc2OC)=NC3)ccc1C(=O)O [alisertib]
Method in brief: as §1

[4] = compound: COc1cc2nc(-c3cc(F)ccc3O)nc(N[C@@H]3CNC[C@H]3C(C)(C)O)c2cc1OC
Method in brief: as §1

gefitinib = compound: COc1cc2ncnc(Nc3ccc(F)c(Cl)c3)c2cc1OCCCN1CCOCC1 [gefitinib]
Method in brief: as §1

lapatinib = compound: CS(=O)(=O)CCNCc1ccc(-c2ccc3ncnc(Nc4ccc(OCc5cccc(F)c5)c(Cl)c4)c3c2)o1 [lapatinib]
Method in brief: as §1

pictilisib = compound: CS(=O)(=O)N1CCN(Cc2cc3nc(-c4cccc5[nH]ncc45)nc(N4CCOCC4)c3s2)CC1 [pictilisib]
Method in brief: as §1

crizotinib = compound: C[C@@H](Oc1cc(-c2cnn(C3CCNCC3)c2)cnc1N)c1c(Cl)ccc(F)c1Cl [crizotinib]
Method in brief: as §1

[5] = compound: C[C@H](C1=CC=C(C=C1)C(=O)NC2=C3C=CNC3=NC=C2)N
Method in brief: as §1

duvelisib = compound: C[C@H](Nc1ncnc2nc[nH]c12)c1cc2cccc(Cl)c2c(=O)n1-c1ccccc1 [duvelisib]
Method in brief: as §1

gandotinib = compound: Cc1cc(Nc2cc(CN3CCOCC3)c3nc(C)c(Cc4ccc(Cl)cc4F)n3n2)n[nH]1 [gandotinib]
Method in brief: as §1

tozasertib = compound: Cc1cc(Nc2cc(N3CCN(C)CC3)nc(Sc3ccc(NC(=O)C4CC4)cc3)n2)n[nH]1 [tozasertib]
Method in brief: as §1

doramapimod = compound: Cc1ccc(-n2nc(C(C)(C)C)cc2NC(=O)Nc2ccc(OCCN3CCOCC3)c3ccccc23)cc1 [doramapimod]
Method in brief: as §1

bafetinib = compound: Cc1ccc(NC(=O)c2ccc(CN3CC[C@H](N(C)C)C3)c(C(F)(F)F)c2)cc1Nc1nccc(-c2cncnc2)n1 [bafetinib]
Method in brief: as §1

[6] = compound: Cc1cccc(CC(=O)N2CCc3c2ccc(-c2cn(C)c4ncnc(N)c24)c3F)n1
Method in brief: as §1

Measured: log2 fold change

SCO1 (UniProt O75880)
Sequence of UniProt O75880 (O75880 whole entry, looked up): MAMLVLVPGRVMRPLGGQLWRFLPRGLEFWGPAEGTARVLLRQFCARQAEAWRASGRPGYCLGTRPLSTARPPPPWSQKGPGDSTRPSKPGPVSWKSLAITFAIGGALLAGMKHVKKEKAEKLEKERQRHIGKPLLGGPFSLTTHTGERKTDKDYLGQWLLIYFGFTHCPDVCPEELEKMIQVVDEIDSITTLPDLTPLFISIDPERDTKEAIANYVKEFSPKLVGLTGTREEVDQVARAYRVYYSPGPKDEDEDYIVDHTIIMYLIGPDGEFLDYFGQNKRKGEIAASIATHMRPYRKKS
active: [3] -0.57
inactive: alvocidib 0.002 | Tubastatin A -0.031 | [1] -0.051 | defactinib -0.004 | [2] 0.053 | encorafenib -0.004 | alisertib -0.096 | [4] 0.014 | gefitinib -0.015 | lapatinib 0.021 | pictilisib -0.046 | crizotinib -0.046 | [5] -0.022 | duvelisib -0.014 | gandotinib 0.047 | tozasertib 0.01 | doramapimod 0.026 | bafetinib 0.048 | [6] 0.073

RFC4 (UniProt P35249)
Sequence of UniProt P35249 (P35249 whole entry, looked up): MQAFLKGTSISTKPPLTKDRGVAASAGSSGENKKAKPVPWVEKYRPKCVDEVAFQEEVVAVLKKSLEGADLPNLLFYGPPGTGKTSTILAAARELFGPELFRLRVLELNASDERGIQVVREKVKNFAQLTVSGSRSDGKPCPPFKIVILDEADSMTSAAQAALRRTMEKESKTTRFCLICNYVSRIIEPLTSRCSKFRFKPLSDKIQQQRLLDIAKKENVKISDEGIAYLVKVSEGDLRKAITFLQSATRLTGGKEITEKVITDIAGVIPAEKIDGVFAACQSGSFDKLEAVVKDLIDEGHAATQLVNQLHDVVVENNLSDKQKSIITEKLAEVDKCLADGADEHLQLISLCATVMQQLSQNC
inactive: alvocidib -0.018 | Tubastatin A -0.119 | [1] 0.018 | defactinib 0.009 | [2] -0.043 | encorafenib 0.018 | [3] 0.088 | alisertib 0.022 | [4] 0.003 | gefitinib -0.006 | lapatinib -0.01 | pictilisib -0.004 | crizotinib -0.027 | [5] -0.065 | duvelisib 0.01 | gandotinib -0.028 | tozasertib -0.027 | doramapimod 0.035 | bafetinib -0.018 | [6] 0.041

SESN2 (UniProt P58004)
Sequence of UniProt P58004 (P58004 whole entry, looked up): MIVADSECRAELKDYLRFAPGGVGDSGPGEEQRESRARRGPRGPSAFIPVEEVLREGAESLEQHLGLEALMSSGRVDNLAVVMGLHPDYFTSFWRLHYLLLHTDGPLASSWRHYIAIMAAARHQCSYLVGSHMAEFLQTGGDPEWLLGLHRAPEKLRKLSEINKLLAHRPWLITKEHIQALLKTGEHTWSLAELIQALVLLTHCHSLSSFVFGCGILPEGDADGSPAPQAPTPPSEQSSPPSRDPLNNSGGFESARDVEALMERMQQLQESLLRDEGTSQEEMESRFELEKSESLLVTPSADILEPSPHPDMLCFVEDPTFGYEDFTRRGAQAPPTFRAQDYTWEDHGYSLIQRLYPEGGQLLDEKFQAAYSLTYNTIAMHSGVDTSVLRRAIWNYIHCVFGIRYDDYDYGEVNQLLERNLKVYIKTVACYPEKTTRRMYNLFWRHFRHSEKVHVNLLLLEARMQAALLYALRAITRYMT
inactive: alvocidib 0.028 | Tubastatin A -0.093 | [1] -0.028 | defactinib 0.039 | [2] 0.033 | encorafenib 0.038 | [3] -0.001 | alisertib -0.026 | [4] -0.045 | gefitinib -0.034 | lapatinib -0.085 | pictilisib -0.047 | crizotinib -0.042 | [5] 0.041 | duvelisib 0.047 | gandotinib 0.038 | tozasertib -0.006 | doramapimod -0.031 | bafetinib -0.15 | [6] 0.003

RIOK3 (UniProt O14730)
Sequence of UniProt O14730 (O14730 whole entry, looked up): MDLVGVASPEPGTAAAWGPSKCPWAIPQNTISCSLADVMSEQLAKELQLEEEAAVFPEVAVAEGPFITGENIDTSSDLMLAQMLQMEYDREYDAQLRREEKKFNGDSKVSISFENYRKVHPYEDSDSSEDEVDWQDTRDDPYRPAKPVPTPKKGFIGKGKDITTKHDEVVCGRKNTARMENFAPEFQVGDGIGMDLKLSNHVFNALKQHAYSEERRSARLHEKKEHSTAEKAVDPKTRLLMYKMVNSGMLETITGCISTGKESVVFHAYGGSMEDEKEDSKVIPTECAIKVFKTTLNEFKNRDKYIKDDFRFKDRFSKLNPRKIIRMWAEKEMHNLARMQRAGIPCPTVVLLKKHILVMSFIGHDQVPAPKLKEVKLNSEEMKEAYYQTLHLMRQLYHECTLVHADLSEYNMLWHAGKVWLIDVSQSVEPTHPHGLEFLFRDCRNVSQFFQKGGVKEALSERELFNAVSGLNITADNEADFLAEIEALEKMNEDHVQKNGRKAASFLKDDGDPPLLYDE
inactive: alvocidib -0.04 | [1] 0.029 | defactinib 0.018 | [2] 0.12 | encorafenib 0.058 | [3] 0.132 | alisertib -0.006 | [4] 0 | gefitinib 0.055 | lapatinib 0.026 | pictilisib -0.032 | crizotinib -0.031 | [5] 0.021 | duvelisib -0.007 | gandotinib -0.009 | tozasertib -0.008 | doramapimod 0.036 | bafetinib -0.021 | [6] 0.008
active: Tubastatin A -0.273

RAD50 isoform 2 (UniProt Q92878)
inactive: alvocidib 0.023 | Tubastatin A -0.137 | [1] 0.008 | defactinib 0.026 | [2] -0.04 | encorafenib 0.006 | [3] 0.108 | alisertib 0.002 | [4] 0.001 | gefitinib -0.016 | lapatinib -0.012 | pictilisib -0.001 | crizotinib -0.025 | [5] 0.007 | duvelisib -0.019 | gandotinib -0.07 | tozasertib 0.011 | doramapimod -0.003 | bafetinib -0.004 | [6] 0.006

SDHA (UniProt P31040)
Sequence of UniProt P31040 (P31040 whole entry, looked up): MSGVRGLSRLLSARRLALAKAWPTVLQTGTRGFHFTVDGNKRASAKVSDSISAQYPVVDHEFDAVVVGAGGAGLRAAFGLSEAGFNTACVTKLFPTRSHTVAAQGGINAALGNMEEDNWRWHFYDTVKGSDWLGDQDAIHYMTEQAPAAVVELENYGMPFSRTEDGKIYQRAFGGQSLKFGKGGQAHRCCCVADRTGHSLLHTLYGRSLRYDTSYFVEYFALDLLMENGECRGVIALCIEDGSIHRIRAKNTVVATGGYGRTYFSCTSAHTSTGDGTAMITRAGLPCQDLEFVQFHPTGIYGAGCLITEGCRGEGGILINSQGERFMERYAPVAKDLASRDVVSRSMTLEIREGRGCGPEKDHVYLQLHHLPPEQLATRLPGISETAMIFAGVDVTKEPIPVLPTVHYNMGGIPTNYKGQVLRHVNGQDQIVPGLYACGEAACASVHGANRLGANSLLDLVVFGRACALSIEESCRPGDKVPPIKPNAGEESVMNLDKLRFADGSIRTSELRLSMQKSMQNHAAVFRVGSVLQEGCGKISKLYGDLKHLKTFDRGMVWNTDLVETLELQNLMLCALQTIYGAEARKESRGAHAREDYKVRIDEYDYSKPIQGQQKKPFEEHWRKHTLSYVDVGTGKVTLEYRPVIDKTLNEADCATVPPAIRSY
inactive: alvocidib -0.004 | Tubastatin A -0.012 | [1] 0 | defactinib -0.04 | [2] 0.002 | encorafenib -0.023 | [3] -0.04 | alisertib -0.023 | [4] -0.014 | gefitinib -0.031 | lapatinib 0.004 | pictilisib -0.011 | crizotinib -0.008 | [5] -0.004 | duvelisib 0.013 | gandotinib 0.03 | tozasertib 0.006 | doramapimod 0.024 | bafetinib 0.026 | [6] -0.017

RRAGA (UniProt Q7L523)
inactive: alvocidib -0.122 | [1] -0.053 | defactinib -0.044 | [2] -0.045 | encorafenib -0.032 | [3] -0.022 | alisertib -0.161 | [4] 0.017 | gefitinib 0.04 | lapatinib 0 | pictilisib -0.06 | crizotinib -0.084 | [5] 0.075 | duvelisib 0.063 | gandotinib -0.035 | tozasertib -0.033 | doramapimod -0.058 | bafetinib -0.018 | [6] -0.02
active: Tubastatin A -0.687

RPS26P11 (UniProt Q5JNZ5)
inactive: alvocidib -0.216 | Tubastatin A 0.038 | [1] -0.064 | defactinib 0.011 | [2] 0.02 | encorafenib 0.007 | [3] 0.006 | alisertib -0.006 | [4] -0.032 | gefitinib -0.056 | lapatinib 0.024 | pictilisib -0.008 | crizotinib -0.085 | duvelisib 0.076 | gandotinib 0.147 | tozasertib -0.055 | doramapimod 0.021 | bafetinib -0.072
active: [5] -0.484 | [6] 0.24

RDH10 (UniProt Q8IZV5)
Sequence of UniProt Q8IZV5 (Q8IZV5 whole entry, looked up): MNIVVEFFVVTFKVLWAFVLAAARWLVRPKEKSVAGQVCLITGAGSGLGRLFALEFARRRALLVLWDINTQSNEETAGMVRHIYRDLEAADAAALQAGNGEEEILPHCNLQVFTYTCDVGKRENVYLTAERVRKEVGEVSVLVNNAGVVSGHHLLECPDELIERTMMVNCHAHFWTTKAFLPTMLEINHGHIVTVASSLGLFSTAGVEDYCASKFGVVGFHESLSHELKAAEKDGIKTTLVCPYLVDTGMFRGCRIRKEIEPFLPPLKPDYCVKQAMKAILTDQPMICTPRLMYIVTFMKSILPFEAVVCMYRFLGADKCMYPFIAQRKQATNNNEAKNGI
active: [3] 0.346
inactive: alvocidib -0.013 | Tubastatin A 0.015 | [1] 0.069 | defactinib 0.009 | [2] -0.013 | encorafenib -0.001 | alisertib 0.037 | [4] 0.007 | gefitinib -0.004 | lapatinib 0.004 | pictilisib -0.035 | crizotinib 0.062 | [5] -0.039 | duvelisib 0.022 | gandotinib 0.055 | tozasertib -0.032 | doramapimod -0.012 | bafetinib 0.001 | [6] 0.043

RAP1B (UniProt P61224)
Sequence of UniProt P61224 (P61224 whole entry, looked up): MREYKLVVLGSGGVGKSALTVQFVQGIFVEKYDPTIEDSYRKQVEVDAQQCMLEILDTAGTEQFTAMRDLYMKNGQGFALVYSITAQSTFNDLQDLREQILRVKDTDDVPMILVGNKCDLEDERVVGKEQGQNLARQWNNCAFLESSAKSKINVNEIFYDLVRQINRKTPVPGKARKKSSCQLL
inactive: alvocidib 0.039 | Tubastatin A 0.05 | [1] 0.005 | defactinib 0.02 | [2] 0.025 | encorafenib 0.011 | [3] -0.034 | alisertib 0.015 | [4] 0.057 | gefitinib -0.054 | lapatinib 0.009 | pictilisib -0.006 | crizotinib 0.008 | duvelisib -0.045 | gandotinib -0.036 | tozasertib 0 | doramapimod 0.017 | bafetinib 0.17 | [6] -0.021
active: [5] 0.215

SASS6 (UniProt Q6UVJ0)
Sequence of UniProt Q6UVJ0 (Q6UVJ0 whole entry, looked up): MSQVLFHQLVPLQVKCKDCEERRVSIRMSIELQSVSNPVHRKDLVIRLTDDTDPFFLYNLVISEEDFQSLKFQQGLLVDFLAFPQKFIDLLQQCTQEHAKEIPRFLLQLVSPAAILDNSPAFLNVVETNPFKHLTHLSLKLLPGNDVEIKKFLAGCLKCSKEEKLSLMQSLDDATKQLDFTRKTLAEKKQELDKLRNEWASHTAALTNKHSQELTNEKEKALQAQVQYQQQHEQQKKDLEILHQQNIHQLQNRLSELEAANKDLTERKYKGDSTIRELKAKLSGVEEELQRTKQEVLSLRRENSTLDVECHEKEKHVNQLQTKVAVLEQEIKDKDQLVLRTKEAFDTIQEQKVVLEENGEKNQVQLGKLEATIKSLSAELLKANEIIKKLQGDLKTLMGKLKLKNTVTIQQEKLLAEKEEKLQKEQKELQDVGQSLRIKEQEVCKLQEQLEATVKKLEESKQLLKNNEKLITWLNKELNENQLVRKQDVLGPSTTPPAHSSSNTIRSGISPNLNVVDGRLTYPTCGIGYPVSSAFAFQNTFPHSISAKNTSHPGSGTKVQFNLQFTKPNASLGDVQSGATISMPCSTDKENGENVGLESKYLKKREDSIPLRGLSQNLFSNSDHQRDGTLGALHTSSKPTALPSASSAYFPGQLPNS
inactive: alvocidib 0.051 | Tubastatin A -0.104 | [1] 0.018 | defactinib 0.03 | [2] -0.002 | encorafenib 0.053 | [3] 0.085 | alisertib -0.019 | [4] 0.005 | gefitinib 0.001 | lapatinib 0.001 | pictilisib -0.056 | crizotinib -0.01 | [5] 0.099 | duvelisib -0.018 | gandotinib -0.076 | tozasertib 0.004 | doramapimod -0.01 | bafetinib -0.032 | [6] -0.054

RDX (UniProt P35241)
Sequence of UniProt P35241 (P35241 whole entry, looked up): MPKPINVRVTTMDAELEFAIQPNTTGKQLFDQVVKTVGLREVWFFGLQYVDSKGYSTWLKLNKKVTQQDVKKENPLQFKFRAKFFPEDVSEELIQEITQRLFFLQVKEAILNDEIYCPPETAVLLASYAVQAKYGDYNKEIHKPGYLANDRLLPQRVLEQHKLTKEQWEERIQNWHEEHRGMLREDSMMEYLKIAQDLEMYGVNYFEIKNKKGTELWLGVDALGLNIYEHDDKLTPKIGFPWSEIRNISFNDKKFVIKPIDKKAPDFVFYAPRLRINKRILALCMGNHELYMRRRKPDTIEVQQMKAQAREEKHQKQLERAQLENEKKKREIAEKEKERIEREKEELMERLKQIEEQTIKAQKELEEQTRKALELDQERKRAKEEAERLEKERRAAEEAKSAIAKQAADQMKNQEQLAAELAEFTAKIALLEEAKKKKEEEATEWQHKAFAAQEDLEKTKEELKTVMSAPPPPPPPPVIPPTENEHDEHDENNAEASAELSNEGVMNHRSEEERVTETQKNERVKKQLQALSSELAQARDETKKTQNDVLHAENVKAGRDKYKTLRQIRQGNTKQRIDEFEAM
inactive: alvocidib 0.116 | Tubastatin A 0.042 | [1] -0.002 | defactinib -0.009 | [2] 0.034 | encorafenib -0.047 | [3] -0.033 | alisertib -0.018 | [4] 0 | gefitinib 0.013 | lapatinib -0.018 | pictilisib 0.02 | crizotinib 0.063 | duvelisib 0.005 | gandotinib -0.093 | tozasertib -0.005 | doramapimod -0.045 | bafetinib 0.077 | [6] -0.136
active: [5] 0.546

RPS29 (UniProt P62273)
inactive: alvocidib 0.23 | Tubastatin A -0.052 | [1] -0.029 | defactinib -0.027 | [2] 0.081 | encorafenib -0.062 | [3] 0.151 | alisertib -0.278 | [4] 0.032 | gefitinib -0.138 | lapatinib -0.024 | pictilisib 0.03 | crizotinib 0.054 | duvelisib -0.02 | gandotinib -0.202 | tozasertib -0.128 | doramapimod -0.105 | bafetinib 0.205 | [6] -0.315
active: [5] 0.793

RAF1 isoform 2 (UniProt P04049)
Sequence of UniProt P04049 (P04049 whole entry, looked up): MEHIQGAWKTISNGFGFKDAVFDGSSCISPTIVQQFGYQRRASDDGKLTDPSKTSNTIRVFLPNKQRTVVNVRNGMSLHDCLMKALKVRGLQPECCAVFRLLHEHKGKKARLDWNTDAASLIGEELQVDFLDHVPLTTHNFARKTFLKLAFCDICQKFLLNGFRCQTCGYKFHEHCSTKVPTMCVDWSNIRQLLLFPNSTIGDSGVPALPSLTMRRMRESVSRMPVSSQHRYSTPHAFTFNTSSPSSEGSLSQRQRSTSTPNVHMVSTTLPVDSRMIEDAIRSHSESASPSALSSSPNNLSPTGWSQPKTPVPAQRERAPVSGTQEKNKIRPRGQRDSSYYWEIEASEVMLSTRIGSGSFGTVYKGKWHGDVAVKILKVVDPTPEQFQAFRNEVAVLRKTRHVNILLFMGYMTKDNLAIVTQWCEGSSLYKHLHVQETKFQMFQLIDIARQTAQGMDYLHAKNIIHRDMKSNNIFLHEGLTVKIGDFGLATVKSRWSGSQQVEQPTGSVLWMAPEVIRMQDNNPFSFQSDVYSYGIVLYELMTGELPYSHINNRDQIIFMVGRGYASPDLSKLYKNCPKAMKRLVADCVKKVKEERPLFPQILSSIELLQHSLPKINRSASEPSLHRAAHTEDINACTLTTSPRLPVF
active: encorafenib 1.06
inactive: alvocidib 0.048 | Tubastatin A -0.022 | [1] 0.019 | defactinib -0.097 | [2] -0.001 | [3] 0.048 | alisertib -0.007 | [4] 0.052 | gefitinib 0.022 | lapatinib 0.077 | pictilisib 0.014 | crizotinib -0.047 | [5] 0.046 | duvelisib -0.014 | gandotinib -0.118 | tozasertib 0.025 | doramapimod 0.025 | bafetinib -0.004 | [6] -0.016

RAPGEF2, A0A2R8YGD3
active: Tubastatin A 0.236 | [5] -0.431
inactive: alvocidib -0.241 | [1] 0.017 | defactinib 0.119 | [2] 0.025 | encorafenib 0.017 | [3] 0.021 | alisertib 0.007 | [4] -0.017 | gefitinib -0.042 | lapatinib -0.014 | pictilisib 0.015 | crizotinib 0.024 | duvelisib 0.018 | gandotinib 0.038 | tozasertib 0.014 | doramapimod -0.039 | bafetinib -0.171 | [6] 0.266

RHOA (UniProt P61586)
Sequence of UniProt P61586 (P61586 whole entry, looked up): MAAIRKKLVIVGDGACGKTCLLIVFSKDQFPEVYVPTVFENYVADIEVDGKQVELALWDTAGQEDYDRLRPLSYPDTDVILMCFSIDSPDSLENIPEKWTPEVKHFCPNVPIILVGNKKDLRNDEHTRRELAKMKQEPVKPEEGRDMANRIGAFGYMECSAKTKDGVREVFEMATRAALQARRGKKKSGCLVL
inactive: alvocidib 0.093 | Tubastatin A -0.078 | [1] 0.087 | defactinib -0.029 | [2] -0.003 | encorafenib -0.042 | [3] -0.046 | alisertib 0.072 | [4] 0.029 | gefitinib 0.078 | lapatinib 0.009 | pictilisib 0.314 | crizotinib 0.035 | duvelisib -0.023 | gandotinib -0.058 | tozasertib -0.092 | doramapimod -0.036 | bafetinib 0.08 | [6] -0.138
active: [5] 0.345
